# Insulin prom up – MIN6 insulin promoter up-regulation; 190,000 compounds, 0.3% hits; z-score at 5 µM; AID 1625; MIN6 insulin promoter-GFP reporter, high-content imaging; active compounds read high;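 active = z-score above 3 at 5 µM with at least 500 cells counted in the well; inconclusive = wells under 500 cells, flagged as cytotoxic or low count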
# KCC2 mod – KCC2 (human) Cl- transport modulation; B-score of Tl+ flux slope (higher = more flux/activation; lower = inhibition) at 10 µM; KCC2 cells, thallium flux FluoZin-2 fluorescence; Q9H2X9; 190,000 compounds, 2.2% hits;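 active = thallium flux slope and its plate-corrected score both differing from the plate sample mean at a set confidence after two filtering rounds, in either direction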;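 note: slope of fluorescence scaled to starting intensity during 10 to 20 s after thallium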
# Lmaj promast – Leishmania major promastigote growth inhibition. Leishmania major promastigotes, resazurin fluorescence viability. inhibition, % at 10 µM. 200,000 compounds, 9% hits; in the data active = inhibition above about 50%;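 note: promastigotes grown with compound for 44 hours at 28 °C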
# WT yeast gro inh – growth inhibition of WT yeast, mitochondrial fusion screen; 190,000 compounds, 2.1% hits; inhibition, % at 10 µM; mitochondrial fusion phenotypic screen, WT strain; in the data active = inhibition above about 58%; tested in S. cerevisiae
# ROMK primary – modulates human ROMK potassium channel activity; Tet-inducible ROMK, thallium flux fluorescence; actives lie on both sides; 130,000 compounds, 2% hits; B-score at 10 µM;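 active = signal ratio slope over the read window, or its plate-corrected B-score, at least 3 SD from the plate mean, either direction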;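 note: B-score of the F/F0 ratio slope over 7 to 12 s after thallium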
# Target sequence (P48048 whole entry, looked up): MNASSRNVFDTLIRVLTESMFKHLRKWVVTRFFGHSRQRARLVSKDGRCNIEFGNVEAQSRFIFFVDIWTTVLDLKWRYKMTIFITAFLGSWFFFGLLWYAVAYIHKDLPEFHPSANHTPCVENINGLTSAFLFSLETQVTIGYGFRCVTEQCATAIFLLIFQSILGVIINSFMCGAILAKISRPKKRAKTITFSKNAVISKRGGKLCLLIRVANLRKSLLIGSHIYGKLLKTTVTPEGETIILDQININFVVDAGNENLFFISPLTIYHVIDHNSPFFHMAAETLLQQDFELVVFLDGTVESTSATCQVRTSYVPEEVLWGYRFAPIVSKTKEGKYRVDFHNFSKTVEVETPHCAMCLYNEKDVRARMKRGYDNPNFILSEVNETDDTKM
# INS promoter inh – TRM-6 insulin promoter activity inhibition; TRM-6 cells (human fetal islet line), insulin promoter-eGFP reporter, imaging; reporter expression induced with tamoxifen; inhibition, % at 2 µM; 130,000 compounds, 0.9% hits; AID 1273;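 active = inhibition above the mean plus 3 SD, with well images judged a real hit on visual review, cut at about 60% in these data, passing the limit was not always enough; inconclusive = inhibition over the cutoff but images rejected on review; inactive = inhibition not above the cutoff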
# Starred values were filed as active, the others as inactive; ? = inconclusive; . = no result given. Rows were chosen to be rich in hits. Some 12% of all compounds tested hit in one or more screens of this group.
SMILES,Insulin prom up,KCC2 mod,Lmaj promast,WT yeast gro inh,ROMK primary,INS promoter inh
Cn1nc(-c2ccc(C(=O)N3CCN(CCO)CC3)cc2)c2ccccc2c1=O,.,0.76,1,0,0.85,-3
Cc1cc(Cl)cc(C)c1OCCCCn1ccnc1,.,-0.69,100*,76*,.,47
CCCOc1ccc(NC(=O)CC2C(=O)N(CC)C(=S)N2CCNC(C)=O)cc1 (stereo not drawn),0,-0.47,-8,-13,-0.22,-72
O=C(CSCc1ccco1)NC1CCCC1,1.1,0.77,-4,-16,0.13,-69
CCCCCOc1ccc(NC(=O)c2cc(SC)ccc2Cl)cc1,.,0.067,-4,-6,0.99,-80
CN1CCC2(CC1)Nc1nc(SCc3ccc(Cl)cc3)nn1C1=C2CN(C)CC1,-0.88,-0.26,97*,66*,.,.
Fc1ccc(-c2noc(C3CCN(Cc4cccnc4)CC3)n2)cc1,0.2,.,94*,22,.,.
COC(=O)c1ccc(CN2CCN(Cc3ccc(F)cc3)C(CCO)C2)cc1 (stereo not drawn),0.4,0.0059,59*,-2,-0.38,.
O=C(NC(=S)Nc1nc2c(s1)CSc1ccccc1-2)c1ccccc1,.,.,38,83*,0.28,25
Cc1noc(C)c1COC(=O)c1cccc(N(C)C)c1,-0.36,-0.63,-8,1,-1.3,-50
CCOC(=O)N1CCC(Nc2ccc(N3C(=O)C4CCCCC4C3=O)cc2[N+](=O)[O-])CC1 (stereo not drawn),-0.14,-0.78,11,16,0.074,.
O=C(OCc1cc(Cl)ccc1OC(F)F)c1cncc(Br)c1,0.54,0.48,-8,60*,-0.017,-17
COc1ccc(C2=CC(c3ccc(OC)c(OC)c3)NC(=S)N2)cc1 (stereo not drawn),-0.5,0.054,-3,-2,.,18
Clc1ccc(Nc2ncnc3ccc(Br)cc23)cc1,0.01,.,20,61*,.,-219
CSc1cccc(NC(=S)N2CCC(N(C)C3CCCCCC3)CC2)c1,-0.03,0.018,88*,6,.,-80
COc1ccc2cc(-c3csc(-c4cccnc4)n3)ccc2c1,.,0.025,-2,5,0.45,2
Cc1ccc(C(=O)N/N=C/c2ccc(-c3ccccc3[N+](=O)[O-])o2)cn1,-0.04,-2.3,72*,-2,.,.
COc1ccc(-c2cc(-c3nnc(COC(=O)C4CC4)o3)c3ccccc3n2)cc1OC,-0.67,-1.9,9,29,-1.5,20
Cc1c(-c2ccccc2)sc2nc[nH]c(=S)c12,-0.35,90*,-10,10,4.9*,-42
Cc1c(NC(=O)/C(C#N)=C/c2ccc(-c3ccc(Cl)c(Cl)c3)o2)c(=O)n(-c2ccccc2)n1C,-0.11,-1.4,21,55,-0.56,-3
N#CC1=C(N)Oc2cc(N)ccc2C1C1CC=CCC1 (stereo not drawn),1.3,-0.9,5,10,0.77,.
CC(C)(C)N1C(=O)c2ccccc2NC(=O)N1Cc1ccc(Br)cc1,.,0.02,99*,-5,-0.056,19
CC1CN=C(N(C(=O)Nc2ccccc2)C(C)C)S1 (stereo not drawn),0.01,-0.28,-1,8,.,-67
CC1CCN(CCCNC(=O)c2cc3c(=O)n(C)c4ccccc4c3n2C)CC1,-0.12,.,63*,16,.,.
O=S(=O)(Nc1ccc2c(c1)nc1n2CCN(Cc2ccccc2)C1)c1ccccc1,.,.,98*,-4,-2.2,24
SMILES,Insulin prom up,KCC2 mod,Lmaj promast,WT yeast gro inh,ROMK primary,INS promoter inh
COc1ccc(C(=O)NCc2cn3c(C)csc3n2)cc1OC,-0.58,0.38,-7,21,.,.
CCOc1ccc(CC(=NCCc2ccccc2)C2=C(O)CC(C)(C)CC2=O)cc1OCC,-0.12,-0.67,17,21,0.091,-19
CC1CC(C)CN(c2ncnc3c2cnn3-c2ccc(Cl)cc2)C1 (stereo not drawn),-3,-0.0055,-4,62*,.,.
CNS(=O)(=O)c1cccc(C(=O)NCC(c2cccs2)N(C)C)c1 (stereo not drawn),0.18,.,-6,14,0.87,73*
Cc1cc2c3c(c1)C1(C(=O)N3C(C)(C)CC2C)C(C#N)=C(N)Oc2cc(O)ccc21 (stereo not drawn),-0.61,-0.51,100*,7,.,-216
COc1cccc(Cn2nnc(C(=O)NCc3ccc4c(c3)OCO4)c2N)c1,0.38,-0.34,-1,10,0.38,-15
Cc1ccc(CSC2=NCCN2S(=O)(=O)c2ccccc2)cc1,-0.2,-0.88,100*,34,-0.086,-464
Cc1cccc(NC2=C(NC(=O)c3ccccc3)C(=O)c3ccccc3C2=O)c1,0,-0.17,52*,33,.,.
Cc1c(C(=O)Nc2ccc(Cl)cc2)c2ccccn2c1CCc1ccncc1,-0.59,-0.17,15,20,.,.
CC1CCCC(NC(=O)COC(=O)Cc2c[nH]c3ccccc23)C1C (stereo not drawn),-0.03,-1.4,4,16,-1.7,-62
CCCCCCn1c(=O)c(F)cn(Cc2ccc(OC)c([N+](=O)[O-])c2)c1=O,-0.4,-0.36,91*,19,.,-91
O=C1C(Cl)=C(NCC2CCCO2)C(=O)N1Cc1ccccc1 (stereo not drawn),-0.34,.,-1,22,0.44,.
CCOC(=O)c1ccc(N2CCN(c3ccccc3F)CC2)c(NC(=O)Nc2ccccc2)c1,-0.58,-0.0046,97*,-38,0.077,32
CS(=O)(=O)N1CCC(C(=O)Nc2c(F)cccc2F)CC1,0.77,0.52,-4,-9,.,-33
Cc1ccc(C2=NNC(C(O)C(O)C(O)CO)S2)cc1 (stereo not drawn),-0.48,0.45,-4,-17,1.2,62
Clc1cccc(Cl)c1/C=C/c1nc2ccccc2[nH]1,-0.33,-3.4,98*,81*,.,?
O=c1[nH]c(CN2CCN(Cc3ccc4c(c3)OCO4)CC2)nc2sc3c(c12)CCC3,3.5*,.,.,.,.,.
CCN(Cc1ccccc1)C(c1ccncc1)c1nnnn1C(C)(C)C (stereo not drawn),0.06,0.097,11,3,.,.
O=C(CSc1ccccc1)Nc1ccc(N2CCN(c3ccccc3)CC2)c(F)c1,0.19,-0.56,-4,8,.,.
Cc1ccc(S(=O)(=O)Nc2cc(Cl)c(O)cc2C)cc1,-0.65,-0.91,-1,-16,.,-9
CCOc1ccc(C(c2c(NC(=O)c3ccccc3)sc(C)c2C)N2CCN(CCO)CC2)cc1 (stereo not drawn),-0.51,0.89,45,68*,-1.5,12
Cc1c(NC(=O)CN2CCN(C(=O)c3ccco3)CC2)c(=O)n(-c2ccccc2)n1C,-0.75,0.42,-6,-9,.,37
CN1CCN(S(=O)(=O)c2cccc(S(=O)(=O)c3ccc(Cl)c(Cl)c3)c2)CC1,.,-0.17,14,1,-1.4,.
Cc1c(NS(=O)(=O)c2ccc3[nH]c(=O)[nH]c3c2)c(=O)n(-c2ccccc2)n1C,-0.46,-0.27,-8,1,-0.003,47
CN(C)C(=O)/C(C#N)=C\c1cc(Br)c(Sc2ccc(Cl)cc2)o1,0.03,-1.3,19,88*,.,-30
CC1C(=O)N(c2ccc(S(=O)(=O)N(C)C)cc2)C1(/C=C/c1ccccc1)C(=O)NC1CCCC1 (stereo not drawn),-0.17,0.26,54*,1,0.014,.
O=C(Nc1ccc2oc(-c3ccccc3Cl)nc2c1)c1ncn[nH]1,0.12,-0.012,94*,1,-0.52,-31

# Assay outcomes (PubChem)
